# Assay results taken from PubChem BioAssay (EPA / NIEHS).
# Inconclusive results are not listed. Calls of active or inactive are those of the source. The calls were made as follows, unless noted: active = hit-call score of the fitted dose curve at least 0.9, where 1 is the maximum; inconclusive = response in the unintended direction; inactive = score below 0.9.
# Legend:
# [1] = Tanguay_ZF_120hpf_CFIN_legacy: (Legacy) Oregon State University Tanguay Lab 120 Hour Post-fertilization zebrafish Assay for Caudal Fin Malformation (AID 2283649)
# Procedure, shortened: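 Dechorionated 5D wild-type zebrafish, static exposure 6–120 hpf, 28C, sealed and dark, 0.64% v/v DMSO final. Binary fin-malformation call at 120 hpf, brightfield; gain of signal vs DMSO baseline.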
# [2] = Tanguay_ZF_120hpf_PIG_legacy: (Legacy) Oregon State University Tanguay Lab 120 Hour Post-fertilization zebrafish Assay for Pigmentation Malformation (AID 2283650)
# Procedure, shortened: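 Brightfield scoring of pigmentation malformation at 120 hpf, recorded as binary present/absent per larva. Exposure: dechorionated 5D wild-type embryos, one per well, static from 6 hpf at 28C, final DMSO 0.64% (vol/vol). Dead embryos not scored.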
# [3] = Tanguay_ZF_120hpf_CIRC_legacy: (Legacy) Oregon State University Tanguay Lab 120 Hour Post-fertilization zebrafish Assay for Circulatory Malformation (AID 2283651)
# Procedure, shortened: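 Binary circulatory malformation call at 120 hpf by brightfield imaging of zebrafish larvae; chorion removed at 4 hpf, static exposure from 6 hpf in sealed dark plates at 28C, final DMSO 0.64%; non-mortality endpoints skipped if embryo died.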
# [4] = Tanguay_ZF_120hpf_SWIM_legacy: (Legacy) Oregon State University Tanguay Lab 120 Hour Post-fertilization zebrafish Assay for Swim Bladder Malformation (AID 2283654);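 also: swim bladder malformation in each larva scored yes or no under brightfield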
# Procedure, shortened: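 Tropical 5D embryos dechorionated at 4 hpf; 1 embryo/well from 6 hpf; static, sealed, dark exposure at 28C until 120 hpf; final DMSO 0.64%; 5uM trimethyltin chloride positive control; swim bladder defect recorded yes/no; dead embryos not scored.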
# [5] = Tanguay_ZF_120hpf_NC_legacy: (Legacy) Oregon State University Tanguay Lab 120 Hour Post-fertilization zebrafish Assay for Notochord and Tail Malformation (AID 2283656)
# Procedure, shortened: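 Binary scoring of notochord distortion by brightfield microscopy; embryos dying were not scored. Wild-type Tropical 5D embryos, chorion removed, exposed singly and statically from 6 to 120 hpf, 28C, sealed, 0.64% DMSO.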
# [6] = Tanguay_ZF_120hpf_TR_legacy: (Legacy) Oregon State University Tanguay Lab 120 Hour Post-fertilization zebrafish Assay for Touch Response (AID 2283667)
# Procedure, shortened: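 Binary touch-response call at 120 hpf, analysed as gain of signal versus DMSO baseline. Wild-type 5D larvae, static exposure at 28C, 0.64% DMSO final; 5uM trimethyltin chloride as positive control.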
# [7] = Tanguay_ZF_120hpf_ActivityScore_legacy: (Legacy) Oregon State University Tanguay Lab 120 Hour Post-fertilization zebrafish Assay Score for Activity (AID 2283742);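 as to AC50: dechorionated Tropical 5D wild-type zebrafish embryos held singly per well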
# Procedure, shortened: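 Dechorionated 5D embryos, one per well, static exposure 6–120 hpf, 28C, sealed and dark; final DMSO 0.64% (vol/vol). Brightfield binary scoring of mortality plus 18 endpoints; gain-of-signal fit versus DMSO baseline.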
# [8] = CCTE_Padilla_ZF_144hpf_TERATOSCORE: (Legacy) CCTE's 144 Hour Post-fertilization zebrafish Assay Teratoscore, Padilla Lab (AID 2283679; active = hit-call score of the fitted dose curve at least 0.9, where 1 is the maximum; inactive = score below 0.9;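 as to AC50: zebrafish embryos with chorions exposed by immersion from 6-8 hpf to 5 dpf with daily renewal; teratogenicity score from eye scoring of death hatching and malformations at 144 hpf; higher score means more developmental defects relative to DMSO baseline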)
# Procedure, shortened: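 Larvae scored by eye at 144 hpf for death, hatching and malformations after a day in clean Hanks'. Before that, daily-renewed exposure at 80 uM (0.4% DMSO, 26C) from roughly 6-8 hpf through 5 dpf, 4 embryos per chemical.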
# [9] = STM_H9_OrnithineISnorm_perc: Stemina devTOX quickPredict H9 human embryonic stem cell (hESC)-based Assay for Ornithine (ORN) Metabolite Biomarker, Normalized (AID 2283712; active = hit-call score of the fitted dose curve at least 0.9, where 1 is the maximum; inactive = score below 0.9;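 also: ornithine released into spent medium during last day measured by mass spectrometry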)
# Procedure, shortened: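 Ornithine in spent medium from the last 24 h of a 72 h exposure, deproteinised and quantified by UPLC-HRMS against an isotope-labelled internal standard, expressed relative to 0.1% DMSO. Pluripotent H9 cells; compound refreshed every 24 h.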
# [10] = STM_H9_CystineISnorm_perc: Stemina devTOX quickPredict H9 human embryonic stem cell (hESC)-based Assay for Cystine (CYSS) Metabolite Biomarker, Normalized (AID 2283713; active = hit-call score of the fitted dose curve at least 0.9, where 1 is the maximum; inactive = score below 0.9)
# Procedure, shortened: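 Cystine in spent media from the last 24 h of a 72 h H9 hESC exposure (daily re-dosing), measured by UPLC-HRMS. Values normalized to isotopic internal standard, then to 0.1% DMSO; viability via CellTiter-Fluor.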
# [11] = ArunA_CellTiter_hNC: Viability Assessment in the ArunA Biomedical's Oris Neural Crest (hNC) Cell Migration Assay (AID 2283752)
# Procedure, shortened: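 After a 72 h chemical exposure, viability of hNC cells is read with CellTiter Aqueous One and fitted as signal loss relative to DMSO. Cells were seeded at 60,000/well on Matrigel and cultured 16 h at 37 C beforehand.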
# [12] = Tanguay_ZF_120hpf_TRUN_legacy: (Legacy) Oregon State University Tanguay Lab 120 Hour Post-fertilization zebrafish Assay for Truncated Body (AID 2283655)
# Procedure, shortened: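 Whole-embryo zebrafish screen: dechorionated 5D embryos, static exposure 6–120 hpf, 28C, sealed foil-covered plates, 0.64% DMSO. Binary truncation call; gain of signal versus DMSO baseline.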
# [13] = tested on: Thyroperoxidase (TPO), gene 54314; assay: CCTE_Simmons_AUR_rTPO: CCTE's Amplex UltraRed Assay for Thyroperoxidase (TPO) Inhibition, Simmons Lab (AID 2283662);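 also: potency for loss of signal meaning inhibition of peroxidase activity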
# Procedure, shortened: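 Cell-free peroxidase activity assay using rat thyroid gland microsomes with excess H2O2 (300 uM) and 25 uM Amplex UltraRed. Compounds tested from 5 nM to 87.5 uM; fluorescence measured after 30 min at 37C, analysed relative to DMSO baseline.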
# [14] = CCTE_Simmons_CellTiterGLO_HEK293T: Viability Assessment in CCTE's Assays for Thyroperoxidase (TPO) Inhibition, Simmons Lab (AID 2283665);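 also: cells exposed to compound for 24 h before readout; actives reduce ATP signal below DMSO vehicle meaning cytotoxicity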
# Procedure, shortened: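 Luciferase-coupled ATP content after 24 h exposure gives viability; 8-point series from 5 nM to 87.5 uM final in 0.5% DMSO. Human HEK293T cells, 1% FBS medium, three biological replicates, dichlone positive control.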
# [15] = STM_H9_OrnCyssISnorm_ratio: Stemina devTOX quickPredict H9 human embryonic stem cell (hESC)-based Assay for Ornithine (ORN):Cystine (CYSS) Ratio (AID 2283714)
# Procedure, shortened: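 UPLC-HRMS of spent media: ORN/CYSS ratio of internal-standard-normalized percentages, DMSO (0.1%) baseline. Pluripotent H9 hESCs, 72h exposure, daily re-dosing with fresh media; last 24h media collected.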
# [16] = read-out: kallikrein-3 (KLK3), KLK3 (gene 354); assay: LTEA_HepaRG_KLK3: Life Technologies and Expression Analysis (LTEA) Assay for kallikrein-3 (KLK3) using HepaRG (AID 2283652; active = hit-call score of the fitted dose curve at least 0.9, where 1 is the maximum; inactive = score below 0.9); details: mRNA level, 48 h; actives raise or lower the signal
# Procedure, shortened: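 KLK3 transcript levels were measured by TaqMan qRT-PCR with normalisation to three housekeeping genes. HepaRG cultures received chemicals for 48 h at up to 100 uM (half-log, 8 points, 0.5% DMSO vehicle), fitted in both directions against DMSO.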
# [17] = read-out: solute carrier (SLC22A6), SLC22A6 (gene 9356); assay: LTEA_HepaRG_SLC22A6: Life Technologies and Expression Analysis (LTEA) Assay for solute carrier (SLC22A6) using HepaRG (AID 2283653; active = hit-call score of the fitted dose curve at least 0.9, where 1 is the maximum; inactive = score below 0.9); details: mRNA level, 48 h; actives raise or lower the signal
# Procedure, shortened: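 HepaRG, human liver line; 48 h chemical exposure; 8-pt half-log series from 100 uM in 0.5% DMSO, duplicate wells. Readout: TaqMan qRT-PCR of SLC22A6 mRNA, housekeeping-normalised; bidirectional curve fit vs DMSO baseline.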
# [18] = read-out: solute carrier (SLC10A1), SLC10A1 (gene 6554); assay: LTEA_HepaRG_SLC10A1: Life Technologies and Expression Analysis (LTEA) Assay for solute carrier (SLC10A1) using HepaRG (AID 2283657; active = hit-call score of the fitted dose curve at least 0.9, where 1 is the maximum; inactive = score below 0.9); details: mRNA level, 48 h; actives raise or lower the signal
# Procedure, shortened: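 HepaRG, 48 h exposure, 8-pt half-log curve from 100 uM in 0.5% DMSO, duplicates. Read-out: TaqMan qRT-PCR of SLC10A1 mRNA, normalized to three housekeeping genes. Gain/loss fit vs DMSO baseline.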
# [19] = read-out: matrix metalloproteinase-1 (MMP1), MMP1 (gene 4312); assay: LTEA_HepaRG_MMP1: Life Technologies and Expression Analysis (LTEA) Assay for matrix metalloproteinase-1 (MMP1) using HepaRG (AID 2283658; active = hit-call score of the fitted dose curve at least 0.9, where 1 is the maximum; inactive = score below 0.9); details: mRNA level, 48 h; actives raise or lower the signal
# Procedure, shortened: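 MMP1 transcript read by TaqMan qRT-PCR (Fluidigm array) after 48 h chemical exposure of HepaRG cells in serum-free induction medium. Eight-point half-log series, top 100 uM, 0.5% DMSO vehicle. Bidirectional curve fit against DMSO baseline.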
smiles,measurement,setting,value
OCCCl,outcome,[1],inactive
same,outcome,[2],inactive
same,outcome,[3],inactive
same,outcome,[4],inactive
same,outcome,[5],inactive
same,outcome,[6],inactive
same,outcome,[7],inactive
Clc1ccc(Cl)c(Cl)c1,outcome,[1],inactive
same,outcome,[2],inactive
same,outcome,[3],inactive
same,outcome,[4],inactive
same,outcome,[5],inactive
same,outcome,[8],inactive
same,outcome,[9],inactive
same,outcome,[10],inactive
same,outcome,[7],inactive
same,outcome,[11],inactive
Cc1cccc(N)c1N,outcome,[1],inactive
same,outcome,[2],inactive
same,outcome,[3],inactive
same,outcome,[4],inactive
same,outcome,[12],inactive
same,outcome,[5],inactive
same,AC50,[13],2.35 µM (active)
same,AC50,[14],4.54 µM (active)
same,outcome,[6],inactive
same,AC50,[8],57 µM (active)
same,AC50,[9],76.4 µM (active)
same,AC50,[10],79 µM (active)
same,AC50,[15],74.5 µM (active)
same,AC50,[7],44.5 µM (active)
Cc1ccc([N+](=O)[O-])cc1,outcome,[1],inactive
same,outcome,[2],inactive
same,outcome,[3],inactive
same,outcome,[16],inactive
same,outcome,[17],inactive
same,outcome,[4],inactive
same,outcome,[12],inactive
same,outcome,[5],inactive
same,outcome,[18],inactive
same,outcome,[19],inactive
same,outcome,[6],inactive
same,outcome,[7],inactive
O=[N+]([O-])C(Br)(CO)CO,outcome,[1],inactive
same,outcome,[2],inactive
same,outcome,[17],inactive
same,outcome,[4],inactive
same,outcome,[5],inactive
same,outcome,[18],inactive
same,outcome,[19],inactive
same,outcome,[6],inactive
same,outcome,[7],inactive
O=C(Oc1ccc(Br)cc1)N1CCN2CCC1CC2,outcome,[1],inactive
same,outcome,[2],inactive
same,outcome,[3],inactive
same,outcome,[4],inactive
same,outcome,[12],inactive
same,outcome,[5],inactive
same,outcome,[7],inactive
O=Cc1ccco1,outcome,[1],inactive
same,outcome,[2],inactive
same,outcome,[3],inactive
same,outcome,[12],inactive
same,outcome,[5],inactive
same,outcome,[6],inactive
same,outcome,[8],inactive
same,outcome,[7],inactive
c1ccc2c(c1)-c1cccc3cccc-2c13,outcome,[1],inactive
same,outcome,[2],inactive
same,outcome,[3],inactive
same,outcome,[12],inactive
same,outcome,[5],inactive
same,outcome,[7],inactive
[O-][Cl+]O,outcome,[1],inactive
same,outcome,[2],inactive
same,outcome,[3],inactive
same,outcome,[4],inactive
same,outcome,[6],inactive
same,outcome,[8],inactive
same,outcome,[7],inactive
CCCCCCCCOC(=O)c1ccc(C(=O)OCCCCCCCC)c(C(=O)OCCCCCCCC)c1,outcome,[1],inactive
same,outcome,[2],inactive
same,outcome,[3],inactive
same,outcome,[4],inactive
same,outcome,[12],inactive
same,outcome,[5],inactive
same,outcome,[7],inactive
